Assay outcomes: PubChem BioAssay, National Center for Advancing Translational Sciences (NCATS)
Shown are actives, neighbours in structure and some others; about 2.4% of the full set was active somewhere.
Cruzain Triton: cruzain (T. cruzi) inhibition with detergent | purified cruzain, Z-FR-AMC fluorescence, 0.01% Triton | Potency, µM, for inactives: max response, negative = inhibition, most hits filed as inhibitors | 200,000 tested, 0.43% active;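 further: plate controls were neutral wells for no effect and buffer without enzyme for full effect; nearly all actives have a fitted effect of over 40% in size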
Target sequence (P25779 123-467 limits assumed): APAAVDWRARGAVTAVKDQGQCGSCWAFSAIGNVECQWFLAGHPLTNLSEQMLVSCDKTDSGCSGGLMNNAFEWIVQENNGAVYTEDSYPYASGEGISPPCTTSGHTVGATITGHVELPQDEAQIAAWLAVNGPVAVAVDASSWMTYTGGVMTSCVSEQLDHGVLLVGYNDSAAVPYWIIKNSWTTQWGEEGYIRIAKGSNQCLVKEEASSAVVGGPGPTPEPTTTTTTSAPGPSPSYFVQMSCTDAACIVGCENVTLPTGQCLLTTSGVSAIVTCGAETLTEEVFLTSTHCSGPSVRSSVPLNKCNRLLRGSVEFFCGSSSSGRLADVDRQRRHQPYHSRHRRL
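Compounds were screened in titration against cruzain (1.5 nM) with 0.01% Triton X-100 to counter colloidal aggregation. Activity was the AMC fluorescence increase over 60 s after adding 2 uM Z-FR-AMC at pH 5.5.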
Cruzain inh noDet: blocks cruzain activity in detergent-free assay; purified cruzain, Z-FR-AMC fluorescence, no detergent; Potency, µM, inactives show max response, negative = inhibition, hits mostly inhibitors; 200,000 tested, 2.3% active; AID 1476;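 further: plate controls were enzyme without inhibitor for no effect and buffer without enzyme for full effect; nearly all actives have a fitted effect of over 40% in size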
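Detergent-free condition (0.00005% Triton X-100) in acetate buffer pH 5.5 with DTT. 1.5 nM enzyme and compound were pre-mixed 15 min, then 2 uM Z-FR-AMC substrate added; reaction progress from fluorescence change between first and third reads (60 s).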
* marks the source's active call; other numbers are inactive results; ? = inconclusive. The call rests on the fitted dose curve; in most records, active means well fitted curve in the direction sought with a large enough effect; inconclusive means small, poorly fitted or top-dose-only effect, or another doubt; inactive means no such curve, though single readings can be large; an effect the other way counts as inactive or inconclusive. Potency means the concentration at half of the fitted maximal effect.

SMILES | Cruzain Triton | Cruzain inh noDet
COc1ccc(Nc2c(-c3ccsc3)nc3nc(C)cc(C)n23)cc1 | -6.9% | -0.2%
COc1ccc(C(=O)c2c(N)c(-c3nc(-c4ccccc4)cs3)c3ccccn23)cc1 | -2.9% | 7.94µM*
CCc1ccc(S(=O)(=O)c2nnn3c2nc(N(CC)Cc2ccccc2)c2cc(Cl)ccc23)cc1 | -0.6% | -2.4%
O=C(Nc1cccc(NC(=O)c2ccccc2Cl)c1)c1cccc(Br)c1 | 1.6% | 7.94µM*
COc1ccc(C2C(=O)N(C3CCC(C)CC3)CC(=O)N2CCC2=CCCCC2)cc1OC (stereo not drawn) | 0.3% | -2.6%
C=C(C)Cn1c(CCNC(=O)CCC)nc2ccccc21 | -2.3% | 15.8µM*
CCCCCN1C(C(=O)c2ccccc2)=C(NC(=O)c2ccccc2Cl)c2ccccc2S1(=O)=O | -5.5% | 10µM*
Oc1c(C=Nc2cccc3cccnc23)sc2ccccc12 | -4.8% | -3.4%
O=C(COc1cccc2ccccc12)Nc1nc2ccccc2[nH]1 | -13.3% | 25.1µM*
Cc1nn2c(NCCCN3CCOCC3)c3c(nc2c1-c1ccccc1)CCC3 | -1.6% | -4.8%
Cc1nn(Cc2ccc(Cl)cc2)c(C)c1NC(=O)CSc1nc2c(c(C(F)(F)F)n1)CCc1ccccc1-2 | 4.3% | ?
Oc1oc(-c2ccccc2)nc1C=Nc1ccccc1 | -9.6% | -9.5%
O=c1c2sc3ccccc3c2n(Cc2cccc(Cl)c2)c(=O)n1Cc1ccc(F)cc1 | -3.6% | 6.31µM*
O=C(c1ccc2c(c1)N(Cc1ccccc1F)C(=O)c1ccccc1S2(=O)=O)N1CCC(Cc2ccccc2)CC1 | -0.5% | -3.7%
COc1ccc2nc(NC(=O)c3cc(C)oc3C)sc2c1 | -4.3% | -24.8%
O=C(Nc1ccc(Cl)cc1)[C@@H]1[C@@H]2C(=O)N(c3ccc4ccccc4c3)C(=O)[C@@H]2[C@H]2C=CC=NN21 | -7.2% | 15.8µM*
CCCc1cc(=O)[nH]c(SCC(=O)c2cc(C)n(CCOC)c2C)n1 | 0.6% | 6.2%
Cc1cc(-c2csc(NC(=O)c3cc4ccccc4o3)n2)c(C)n1C | -5.8% | 15.8µM*
CC(=O)N1CCCC1c1nc2ccccc2n1Cc1ccccc1Cl (stereo not drawn) | -6.1% | 5.4%
CN(C)S(=O)(=O)c1ccc(NC(=O)c2cc(F)c(F)cc2Cl)cc1 | -3.6% | 10.5%
Cc1ccc(NC(=O)Cn2nnc(C(=O)NCCc3ccccc3)c2N)cc1Cl | -3.8% | ?
Cc1ccc(S(=O)(=O)ON2C(=O)c3cccc4cccc(c34)C2=O)cc1 | -10.8% | 5.4%
Cc1cccc(OCC(=O)N(Cc2sccc2C)C2CCS(=O)(=O)C2)c1 (stereo not drawn) | -2.1% | 11.4%
CCC(=O)NC1CC(=O)N(c2ccc3c(c2)OCCO3)C1 (stereo not drawn) | 0.6% | 3.7%
CCc1nnc(NS(=O)(=O)c2ccc(NC(=S)NC(=O)/C=C/c3ccc(OC)cc3)cc2)s1 | 22.4µM* | -16.8%
SMILES | Cruzain Triton | Cruzain inh noDet
Cn1nnc(C(O)CNCc2cccs2)n1 (stereo not drawn) | 2.8% | 2.7%
O=C(COC(=O)c1cccc(S(=O)(=O)N2CCc3ccccc32)c1)Nc1ncc(Cl)cc1Cl | -3.7% | ?
Cc1ccc(N2C(=O)[C@@H]3[C@H](C2=O)[C@H]2C=CC=NN2[C@@H]3C(=O)Nc2ccc(Cl)cc2)cc1 | -8.1% | -0.6%
CCCCCCCCCCCCC/C=C\[C@@H](O)[C@@H](N)CO | 2.1% | 10.7%
Cc1c(C(=O)Nc2ccc(C(C)C)cc2)sc2nc3n(c(=O)c12)CCC3 | -3.6% | 2.3%
CCN1CCc2c(sc(NC(=S)NC(=O)c3ccccc3)c2C#N)C1 | -0.4% | -10.6%
CC(C)c1ccc(C2c3c(-c4ccccc4O)n[nH]c3C(=O)N2CCc2ccccc2)cc1 (stereo not drawn) | -3.8% | 20µM*
COc1cccc(NC(=O)c2c(-c3ccc(C)cc3)nnc3ccccc23)c1 | 0.0% | -28.5%
S=C1NCCc2ccccc2C1c1ccccc1 (stereo not drawn) | ? | 31.6µM*
CC(=O)NC(Cc1c[nH]c2ccccc12)C(=O)NCc1ccc2c(c1)OCO2 (stereo not drawn) | 3.6% | -13.3%
COc1ccc(C(=O)Nc2ccc(NC(=O)c3cccs3)cc2)cc1Cl | 3.1% | 7.94µM*
NC1=Nc2ccccc2Oc2ccccc21 | ? | 25.1µM*
COc1ccc2oc(=O)c(C(=O)Nc3ccc(C(=O)O)cc3)cc2c1 | 0.5% | 18.5%
CCc1nn(CCCC(=O)NCc2ccc(OC)c(OC)c2)c(=O)c2cc3occc3n12 | -2.3% | 4.8%
COC(=O)c1sc2nc(SCc3ccccc3C)n(N)c(=O)c2c1C | -3.5% | 31.6µM*
O=C(COC(=O)c1ccc2c(c1)C(=O)N(c1cccc3ncccc13)C2=O)c1ccc(Cl)cc1 | -3.6% | ?
COc1cc(OC)c2c(OC)c(-c3ccc4c(c3)OCO4)c(=O)oc2c1 | -8.8% | -7.0%
CC(C)c1ccccc1NC(=O)COC(=O)Cc1ccsc1 | -2.7% | -2.3%
Cc1ccc(C)c(N2CCN(CCCNC(=O)C3COc4ccccc4C3)CC2)c1 (stereo not drawn) | 0.5% | 5.0%
COc1ccc(-c2nc3cc(NC(=O)c4ccc(C)cc4)ccc3o2)cc1Cl | 1.8% | 6.0%
Cc1cccn2c(=O)c3cc(C#N)c(=O)n(-c4nnc(SCc5ccc(Cl)cc5)s4)c3nc12 | -6.2% | 20µM*
Cc1ccc(OCCCn2c(CCNC(=O)C3CCCCC3)nc3ccccc32)c(C)c1 | 2.51µM* | -2.7%
O=C(c1cc2sccc2n1Cc1ccccc1)N1CCc2ccccc21 | -3.3% | ?
Cn1ncc(Br)c1C(=O)N/N=C/c1cccc(OC2CSC2)c1 | -10.3% | 2.9%
COC(=O)c1c(NC(=O)CN2C(=O)NC3(CCC(C(C)(C)C)CC3)C2=O)sc2c1CCCCC2 (stereo not drawn) | 0.6% | 15.8µM*
SMILES | Cruzain Triton | Cruzain inh noDet
CCOc1ccc(C(=O)NC(=S)Nc2ccc(NC(=O)CC)cc2)cc1[N+](=O)[O-] | -6.1% | ?
CC1=C(c2ccc(C)cc2)S(=O)(=O)N(Cc2ccc(C(=O)NCc3ccccc3)cc2)C1=O | -5.1% | ?
N#Cc1ccc(NC(=O)c2ccc3c(c2)nnn3C2CCCC2)cc1 | 0.0% | 7.3%
COc1ccc(-n2c(Cc3cccn3C)nnc2SCC(=O)Nc2ccc(C)cc2)cc1 | -6.3% | 19.0%
CC(=O)NCCNC(=O)[C@H](Cc1ccccc1)NC(=O)c1cccs1 | 4.2% | 1.6%
CCOc1ccc(C(=O)c2c(N)c(-c3nc(-c4ccc(OCC)cc4)cs3)c3ccccn23)cc1 | -1.8% | -19.1%
O=C1CS(=O)(=O)C2(C(=O)N(Cc3ccccc3Cl)c3ccccc32)N1c1ccc(F)cc1 (stereo not drawn) | -3.5% | 2.51µM*
Cc1ccc(CNC(=O)C(=O)NCC(c2cccs2)S(=O)(=O)c2cccs2)cc1 (stereo not drawn) | -3.0% | 24.7%
O=C(Cn1nc(N2CCN(c3ccccc3)CC2)ccc1=O)NCc1cccc(Cl)c1 | -1.0% | ?
COC(=O)c1cccc(C23CC4(C2)[C@H](CN(Cc2ccc(C(F)(F)F)cc2)[C@@H]4c2ccccc2)C3c2ccccc2)c1 (stereo partly drawn) | 0.2% | -29.5%
COc1ccc(C(=S)N2CCCCCC2)cc1 | 14.1µM* | -2.4%
COc1cccc(/C=C/C(=O)OCC(=O)Nc2ccccc2Sc2ccccc2)c1 | -5.3% | -26.6%
O=C(O)[C@@H](c1ccccc1)N1Cc2ccccc2C1=O | -27.3% | 15.8µM*
CCNc1ncc2nc(-c3ccc(Cl)cc3)c(=O)n(C[C@H]3CCCO3)c2n1 | 10.2% | 20.3%
O=C(NC(=Nc1nc2ccccc2o1)NC(=O)c1ccccc1)c1ccccc1 | -2.5% | 12.6µM*
COc1ccccc1N1CCN(c2ncnc3c2cnn3-c2ccc(C)cc2)CC1 | 0.6% | -1.9%
CCCC(=O)Nc1sc(C)c(-c2ccc(OC)cc2)c1C#N | 2.6% | 6.31µM*
CCC1CN(S(=O)(=O)c2cc(-c3onc(C)c3C)ccc2C)c2cc(Cl)ccc2O1 (stereo not drawn) | -2.2% | ?
Cc1ccc2nc(/C(C#N)=C/c3ccc(-c4cccc([N+](=O)[O-])c4)o3)[nH]c2c1 | -19.3% | ?
Cc1cc(-c2ccc(N=Nc3cc(S(=O)(=O)O)c4ccccc4c3N)c(C)c2)ccc1N=Nc1cc(S(=O)(=O)O)c2ccccc2c1N | 7.94µM* | ?
N#CCCN/N=C(/Cc1nc2ccccc2[nH]1)c1ccc(Cl)cc1 | -0.7% | 25.1µM*
Cc1ccc(NC(=O)c2nnn(Cc3ccccc3)c2N)cc1C | -0.1% | -7.5%
